Records with an inconclusive call do not appear. Activity calls are given as the source filed them. The calls were made as follows, unless noted: active = hit-call score of the fitted dose curve at least 0.9, where 1 is the maximum; inactive = score below 0.9.

Experiment [1] deals with Nucleoli Translocation, AR (gene 367) (UniProt P10275). The experiment can be described thus: UPITT_HCI_U2OS_AR_TIF2_Nucleoli_Antagonist: University of Pittsburgh U2OS Androgen Receptor-Transcriptional Intermediary Factor 2 (AR-TIF2) Antagonism High Content Imaging Assay for Nucleoli Translocation (AID 2283997; active = hit-call score of the fitted dose curve at least 0.9, where 1 is the maximum). An outline of the steps: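 U2OS cells co-expressing red-fluorescent-tagged human AR and green-fluorescent-tagged TIF2, imaged by high-content microscopy for nucleolar red fluorescence. Antagonist mode against DHT; primary screen at 20 uM final (0.2% DMSO).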
Chain of Nucleoli Translocation, AR (gene 367) (P10275 whole entry, looked up, the tested form may be a part): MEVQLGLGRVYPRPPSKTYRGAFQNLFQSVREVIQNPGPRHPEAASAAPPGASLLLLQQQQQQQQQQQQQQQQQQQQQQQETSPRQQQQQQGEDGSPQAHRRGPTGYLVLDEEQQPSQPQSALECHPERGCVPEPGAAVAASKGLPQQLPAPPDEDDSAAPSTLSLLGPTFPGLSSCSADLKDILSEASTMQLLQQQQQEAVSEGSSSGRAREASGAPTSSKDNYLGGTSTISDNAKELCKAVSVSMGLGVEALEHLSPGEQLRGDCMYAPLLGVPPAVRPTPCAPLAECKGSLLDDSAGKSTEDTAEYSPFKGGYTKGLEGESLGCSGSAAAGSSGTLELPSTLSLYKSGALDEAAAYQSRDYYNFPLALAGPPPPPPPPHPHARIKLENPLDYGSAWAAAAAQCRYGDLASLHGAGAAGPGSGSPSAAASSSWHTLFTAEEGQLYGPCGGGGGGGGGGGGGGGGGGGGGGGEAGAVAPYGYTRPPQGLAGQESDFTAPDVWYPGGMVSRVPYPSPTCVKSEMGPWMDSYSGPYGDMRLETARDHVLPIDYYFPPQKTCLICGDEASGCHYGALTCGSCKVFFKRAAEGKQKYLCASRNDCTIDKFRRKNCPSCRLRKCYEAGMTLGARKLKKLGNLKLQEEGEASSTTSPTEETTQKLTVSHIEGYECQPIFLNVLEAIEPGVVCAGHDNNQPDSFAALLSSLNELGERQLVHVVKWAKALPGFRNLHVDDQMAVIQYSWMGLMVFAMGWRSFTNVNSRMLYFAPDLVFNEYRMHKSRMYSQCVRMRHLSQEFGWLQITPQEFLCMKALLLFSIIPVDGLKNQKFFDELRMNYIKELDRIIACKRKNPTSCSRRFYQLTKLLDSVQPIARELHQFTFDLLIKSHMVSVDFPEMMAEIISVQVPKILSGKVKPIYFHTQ

In experiment [2] the target is Ratio of Nucleoli Translocation and Cytoplasm, AR (gene 367) (UniProt P10275). The experiment can be described thus: UPITT_HCI_U2OS_AR_TIF2_Nucleoli_Cytoplasm_Ratio_Agonist: University of Pittsburgh U2OS Androgen Receptor-Transcriptional Intermediary Factor 2 (AR-TIF2) Agonism High Content Imaging Assay for Ratio of Nucleoli Translocation and Cytoplasm (AID 2284000; active = hit-call score of the fitted dose curve at least 0.9, where 1 is the maximum;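 also: hits raise the red nucleolar to cytoplasm ratio above vehicle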). An outline of the steps:
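U2OS cells expressing RFP-tagged human AR and GFP-tagged TIF2; high-content imaging ratio of nucleolar to cytoplasmic red fluorescence, fitted as gain of signal vs DMSO. Single point at 20 uM final (0.2% DMSO); concentration-response 0.195-50 uM final (0.5% DMSO).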

Experiment [3] in a line: CCTE_Harrill_HTTr_Viability_MCF7: CCTE's 6-hour Cell Viability Assessment for the High-Throughput Transcriptomics (HTTr) Platform, in MCF-7 cells cultured in DMEM + 10% fetal bovine serum, Harrill Lab (AID 2284010). An outline of the steps:
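Membrane integrity was scored by high-content imaging of propidium iodide dye exclusion after a 6 h exposure across an eight-point dilution series. Data were fitted bidirectionally relative to DMSO as negative control and baseline.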

A short description of experiment [4]: CCTE_Harrill_HTTr_Apoptosis_MCF7: CCTE's 6-hour Apoptosis Assessment for the High-Throughput Transcriptomics (HTTr) Platform, in MCF-7 cells cultured in DMEM + 10% fetal bovine serum, Harrill Lab (AID 2284011). An outline of the steps: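 MCF-7 cells in DMEM + 10% fetal bovine serum were exposed to chemicals for 6 hours over an eight-point dilution series. Caspase-3/7 activation was imaged by high content imaging with CellEvent Caspase 3/7 Green; bidirectional fitting used DMSO as baseline.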

Experiment [5] can be described thus: CCTE_Simmons_MITO_max_resp_rate: CCTE's HepG2 Seahorse XF Respirometric Screening Assay at Maximal Respiratory State [uncoupled], Simmons Lab (AID 2284002). The settings on record: actives raise or lower the signal. An outline of the steps:
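HepG2 oxygen consumption was read on a Seahorse XF96 after FCCP uncoupler injection, following test compound injection; 7 concentrations, 125 nM–100 uM final, three biological replicates. Bidirectional fitting against DMSO vehicle baseline.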

The nature of experiment [6]: CCTE_Simmons_MITO_viability: CellTiter-Glo Viability Assessment for CCTE's HepG2 Seahorse XF Respirometric Screening Assay [post-hoc], Simmons Lab (AID 2284007; active = hit-call score of the fitted dose curve at least 0.9, where 1 is the maximum;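 as to AC50: cells exposed to chemical for 90 min before the ATP read; actives lower ATP signal relative to DMSO baseline meaning reduced viability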). An outline of the steps:
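HepG2 cells from the Seahorse XF respirometry run were exposed 90 min to a 7-point series, 125 nM–100 uM final, DMSO vehicle; ATP content then read by luciferase luminescence. Three biological replicates, technical singles; loss of signal fitted versus DMSO.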
A general note: In ATP-based viability assays light output follows the ATP content of the culture.

For experiment [7], the target named is Nucleoli Translocation, AR (gene 367) (UniProt P10275). Description: UPITT_HCI_U2OS_AR_TIF2_Nucleoli_Agonist: University of Pittsburgh U2OS Androgen Receptor-Transcriptional Intermediary Factor 2 (AR-TIF2) Agonism High Content Imaging Assay for Nucleoli Translocation (AID 2283998; active = hit-call score of the fitted dose curve at least 0.9, where 1 is the maximum). An outline of the steps: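 Cells express human AR fused to red fluorescent protein and TIF2 fused to GFP. Red fluorescence in the nucleolar region was quantified by high-content imaging and fitted as gain-of-signal against a DMSO baseline. Compounds were tested at 0.195 to 50 uM final (0.5% DMSO).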

Experiment [8] can be described thus: CCTE_Harrill_HTTr_Apoptosis_PRF_DMEM_6hr: (Pilot) CCTE's 6-hour Apoptosis Assessment for the High-Throughput Transcriptomics (HTTr) Platform, in MCF-7 cells cultured phenol red-free DMEM + 10% charcoal-stripped fetal bovine serum, Harrill Lab (AID 2283984). An outline of the steps: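 MCF-7 cells in phenol red-free DMEM + 10% charcoal-stripped FBS, eight-point dilution series, 6 h exposure. Caspase-3/7 activation imaged by high-content imaging with CellEvent Caspase 3/7 Green; bidirectional fit versus DMSO baseline.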

Experiment [9] in a line: CCTE_Harrill_HTTr_Apoptosis_PRF_DMEM_24hr: (Pilot) CCTE's 24-hour Apoptosis Assessment for the High-Throughput Transcriptomics (HTTr) Platform, in MCF-7 cells cultured in phenol red-free DMEM + 10% charcoal-stripped fetal bovine serum, Harrill Lab (AID 2283986). An outline of the steps:
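MCF-7 cells in phenol red-free DMEM with 10% charcoal-stripped FBS, exposed 24 h across an eight-point dilution series. Caspase-3/7 activation imaged with CellEvent Green by high content imaging; bidirectional fitting against DMSO.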

The test system of experiment [10] is DIO1 (gene 1733). Description: CCTE_GLTED_hDIO1: CCTE's human Deiodinase 1 (DIO1) Inhibition Assay, Great Lakes Toxicology and Ecology Division (GLTED) Lab (AID 2283987; active = hit-call score of the fitted dose curve at least 0.9, where 1 is the maximum;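 also: isolated human DIO1 enzyme in a cell-free setup rather than cells; enzyme activity read as free iodide liberated from substrate via Sandell-Kolthoff colorimetry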). An outline of the steps: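 Cell-free human DIO1 enzyme was incubated with test chemical for 3 h, and iodide released from substrate was measured by Sandell-Kolthoff absorbance. Loss of signal versus DMSO baseline indicated inhibition; plates were run in triplicate.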

Experiment [11] in a line: CCTE_Shafer_MEA_acute_spike_number: CCTE's Neural Acute Assay for Total Number of Spikes, Shafer Lab (AID 2284008).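 As to AC50: curve fitted for decrease in spike count so AC50 reflects inhibitors.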 An outline of the steps: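 Primary rat cortical neurons on 16-electrode MEA wells; on DIV 13 or 15, 40-min baseline then 40-min recording with compound (0.03-40 uM) at 37 C. Spikes detected at 8x rms noise; percent change versus baseline, DMSO as negative control.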

Experiment [12] in a line: CCTE_Shafer_MEA_acute_firing_rate_mean: CCTE's Neural Acute Assay for Mean Firing Rate, Shafer Lab (AID 2284009).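 Also: analyzed for loss of signal so actives lower firing rate relative to DMSO.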 An outline of the steps:
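Rat primary cortical neurons on 48-well MEA plates, dosed at 0.03-40 uM on DIV 13 or 15; 40 min spontaneous activity recorded at 37 C before and after compound. Spike rate per electrode averaged per well, expressed as percent change from baseline.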

The nature of experiment [13]: CCTE_Shafer_MEA_acute_burst_number: CCTE's Neural Acute Assay for Single-Electrode Bursts, Shafer Lab (AID 2284013). An outline of the steps:
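Primary rat cortical neurons on 16-electrode MEA wells, treated on DIV 13 or 15 with compound at 0.03-40 uM. Single-electrode burst count from 40-min recordings at 37 C before and after exposure; percent change from baseline per well, DMSO negative control.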

Experiment [14] can be described thus: CCTE_Shafer_MEA_acute_burst_duration_mean: CCTE's Neural Acute Assay for Mean Burst Duration, Shafer Lab (AID 2284014).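 Also: hits are decreases in mean burst duration relative to DMSO controls.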 An outline of the steps:
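Rat primary cortical neurons on 48-well MEA, treated at DIV 13 or 15 with 0.03-40 uM in at least 3 wells. Value is percent change in mean burst duration, comparing 40 min recordings at 37 C before and during exposure.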

A short description of experiment [15]: CCTE_Shafer_MEA_acute_per_burst_spike_number_mean: CCTE's Neural Acute Assay for Average Number of Spikes Per Burst, Shafer Lab (AID 2284015).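 Also: hits are decreases in mean spikes per burst versus baseline.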 An outline of the steps:
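We recorded spontaneous network firing of rat cortical neurons for 40 min before and 40 min during exposure to compound at 0.03-40 uM, at 37 C. Spikes were detected adaptively at 8x rms noise, and the change in average spikes per burst was fitted against DMSO.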

The nature of experiment [16]: CCTE_Shafer_MEA_acute_burst_percentage_mean: CCTE's Neural Acute Assay for Percentage of Spikes in a Burst, Shafer Lab (AID 2284017).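 As to AC50: curve fitted for loss of signal so potency reflects decreased burst percentage.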 An outline of the steps: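 Compounds were tested at 0.03-40 uM on primary rat cortical neuron networks grown over microelectrodes, with at least three wells per compound. Spontaneous firing was recorded for 40 min before and 40 min after dosing, and the change in burst percentage was computed per well.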

A short description of experiment [17]: CCTE_Shafer_MEA_acute_burst_percentage_std: CCTE's Neural Acute Assay for Standard Deviation of Burst Percentage, Shafer Lab (AID 2284018).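 Also: fitted in the negative direction so actives lower burst percentage SD.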 An outline of the steps:
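Rat primary cortical neurons on 48-well MEAs, DIV 13 or 15, 37 C. 40-min baseline then 40-min recording with compound (0.03-40 uM); well-level SD of per-electrode burst spike percentage, expressed as percent change from baseline.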

Experiment [18] in a line: CCTE_Shafer_MEA_acute_per_network_burst_spike_number_std: CCTE's Neural Acute Assay for Standard Deviation of Number of Spikes in a Network Burst, Shafer Lab (AID 2284020).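 Also: fitted for decrease in spike-number SD versus DMSO so actives lower it.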 An outline of the steps: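 Rat primary cortical neurons on 48-well MEA (16 electrodes/well), treated DIV 13 or 15 at 0.03-40 uM, ≥3 wells per compound. 40 min recordings at 37 C before and after dosing; value is percent change in network-burst spike-number SD, negative direction vs DMSO.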

Experiment [19] in a line: CCTE_Shafer_MEA_acute_per_network_burst_electrodes_number_mean: CCTE's Neural Acute Assay for Mean Number of Electrodes in a Network Burst, Shafer Lab (AID 2284021).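 Also: curves fitted for decreases only so hits reduce electrodes per burst.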 An outline of the steps:
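Rat primary cortical neurons on 16-electrode MEA wells were recorded 40 min at baseline on DIV 13 or 15, then 40 min after compound (0.03-40 uM), at 37 C. Value is percent change per well, fitted in loss direction versus DMSO.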

Chain of Ratio of Nucleoli Translocation and Cytoplasm, AR (gene 367) (P10275 whole entry, looked up): as the sequence (P10275 whole entry, looked up, the tested form may be a part) above

For `CN(C)c1ccc(N=NS(=O)(=O)O)cc1`, the result in [1], in experiment [2], in experiment [3] and in [4] was inactive.
As usually defined, the AC50 is the concentration at which the activity in the assay is half-maximal. Turning to `CC(C)CC(C)(O)C#CC(C)(O)CC(C)C` (centres undefined), in experiment [5], the half-maximal activity concentration (AC50) is 37.8 µM (active). Besides, the result in experiment [6], in experiment [3] and in experiment [4] was inactive.
For the compound `Oc1ccc2c(c1)-c1ccccc1C2`, the values for the AC50 in experiment [1] and in experiment [7] were 12 µM (active) and 76.6 µM (active), respectively. Besides, the result in [2], in experiment [3] and in [4] was inactive.
Consider `CC[C@H](C)C(=O)O[C@H]1C[C@@H](C)C=C2C=C[C@H](C)[C@H](CC[C@@H]3C[C@@H](O)CC(=O)O3)[C@H]21`, for which the outcome in [8], in experiment [9], in [3] and in [4] was inactive. For the same compound, the AC50 in [10] was 48.1 µM (active).
In the case of `Nc1nc2ncc(CNc3ccc(C(=O)N[C@@H](CCC(=O)O)C(=O)O)cc3)nc2c(=O)[nH]1`, the result in [1], in [2], in experiment [3] and in [4] was inactive.
In the case of `CCC(C)(C)C(=O)O[C@H]1C[C@@H](C)C=C2C=C[C@H](C)[C@H](CC[C@@H]3C[C@@H](O)CC(=O)O3)[C@H]21`, the outcome in experiment [8], in [9], in experiment [11], in experiment [12], in experiment [13] and in experiment [14] was inactive. For the same compound, the call in experiment [15], in experiment [16], in experiment [17], in [18] and in experiment [19] was inactive. The AC50 in [10] is 49 µM (active).
On to `CCCCCCc1ccc(O)cc1O`, for which the AC50 was 128 µM (active) in experiment [10]; 14.4 µM (active) in [1]; 14.2 µM (active) in experiment [7]; 14.8 µM (active) in experiment [2]; 41.4 µM (active) in experiment [5]; 12.8 µM (active) in experiment [11]. In addition, the AC50 in experiment [12] is 12.9 µM (active); in experiment [13] it was 12.5 µM (active); in experiment [15], 20 µM (active); in experiment [16], 15 µM (active); in experiment [17] it was 27.8 µM (active); in experiment [18], 15.9 µM (active). Besides, in experiment [19], the AC50 is 8.5 µM (active). The outcome in experiment [3], in experiment [4] and in [14] was inactive.
`C=CCCCCCCCCC(=O)O`: the compound was classed as inactive in experiment [5] and in experiment [6].
`O=C(O)c1cccc(N(Cc2cccnc2)c2ccc(OC(F)F)c(OC(F)F)c2)c1`: the AC50 in [1] is 22.1 µM (active); in experiment [6], 10.7 µM (active). For the same compound, the call in experiment [7], in [2], in experiment [5], in [3] and in experiment [4] was inactive.
As for `CCCCC(CC)COC(=O)c1ccc(C(=O)OCC(CC)CCCC)cc1` (centres undefined), the result in [1], in [7], in experiment [3] and in experiment [4] was inactive.
`O=C(CCCCCCCCc1cccnc1)N1CCC(C=C(c2ccccc2)c2ccccc2)CC1`: the call in experiment [1], in experiment [5], in experiment [3] and in [4] was inactive.
Take `O=C(O)c1cc(N=Nc2ccc(S(=O)(=O)Nc3ccccn3)cc2)ccc1O`: the AC50 in experiment [10] was 27.3 µM (active); in experiment [11] it was 0.00807 µM (active); in [12], 0.00818 µM (active); in experiment [13] it was 0.0299 µM (active). The result in experiment [3], in [4], in experiment [14], in experiment [15], in experiment [16] and in experiment [17] was inactive. Besides, the compound was called inactive in experiment [18] and in experiment [19].
In the case of `Cc1ccc(N)cc1O`, the AC50 in [1] was 37 µM (active); in experiment [5] it was 60.5 µM (active). Besides, the result in experiment [7], in experiment [2] and in [6] was inactive.

The values are drawn from PubChem BioAssay (EPA / NIEHS).
